# Values without a mark were called inactive. The source made the active and inactive calls. The call rests on the fitted dose curve; in most records, active means well fitted curve in the direction sought with a large enough effect in the repeat runs; inconclusive means weak or mixed curves; inactive means flat fitted curve, though single readings scatter.
# Test: qHTS assay to test for compound auto fluorescence at 460 nm (blue) in HEK293 cells (AID 720678)
# Settings: blue autofluorescence 405/460 nm; series mostly up to 91.3 µM; fluorescence, % of triamterene: at the top concentration
# Summary of the method: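 Intrinsic compound fluorescence is recorded in live HEK293 cultures after overnight incubation at 37C, 5% CO2, using excitation 405 nm and emission 460 nm. Values are referenced to triamterene.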
# On the % scale 0 is the no-effect control and ±100 the full control effect.
Structure (SMILES),"fluorescence, % of triamterene",outcome
NC1=NCC2c3ccccc3Cc3ccccc3N12 (configuration not stated),0.129% [at 46 µM],–
Cc1cc2c(s1)Nc1ccccc1N=C2N1CCN(C)CC1,-0.261% [at 46 µM],–
CCC(=O)c1ccc2c(c1)N(CCCN(C)C)c1ccccc1S2,0.156% [at 46 µM],–
CC(=O)Oc1cc(C(C)C)c(OCCN(C)C)cc1C,-0.184% [at 18.6 µM],–
CC(C)=CCCC(C)CCOC=O (configuration not stated),-0.0467%,–
CC1(C)C(=O)N(Cl)C(=O)N1Br,-0.0219%,–
CCN(CC)CC1CCCCN1CC(=O)N1c2ccccc2C(=O)Nc2cccnc21 (configuration not stated),0.256% [at 46 µM],–
CC1=C(CC(=O)O)c2cc(F)ccc2/C1=C\c1ccc(S(C)(=O)=O)cc1,0.0429% [at 46 µM],–
Cc1ccc(C)c(N)c1,0.0409%,–
CC1(O)CSC(C)(O)CS1 (configuration not stated),0.0673%,–
CCN(CC)CCOc1ccc(Cc2ccccc2)cc1,0.0246% [at 46 µM],–
CC(C)O,–,inactive
CC1CN(c2ccccc2)NC1=O (configuration not stated),-0.124%,–
O=c1[nH]c(=O)n([C@H]2C[C@H](O)[C@@H](CO)O2)cc1C(F)(F)F,0.076% [at 46 µM],–
Cc1c[nH]c(=S)[nH]c1=O,0.0682%,–
O=C(CC(=O)C(F)(F)F)c1ccccc1,-0.0274% [at 95.7 µM],–
CCCCN1C[C@H](O)[C@@H](O)[C@H](O)[C@H]1CO,-0.0792% [at 46 µM],–
CCCCCCOc1ccc(N)cc1,0.0093%,–

Structure (SMILES),"fluorescence, % of triamterene",outcome
CC1=NN(c2cc(Cl)c(S(=O)(=O)O)cc2Cl)C(=O)C1N=Nc1ccc(S(=O)(=O)O)cc1 (configuration not stated),-0.0187%,–
CC(C)(C)C1CCCCC1=O (configuration not stated),-0.0578%,–
CC1=C2[C@H](/C=C(\C)C(=O)O)CC[C@@H](C)[C@H]2CC1,0.0034% [at 95.7 µM],–
CN1C(=O)CC(c2ccccc2)C1=O (configuration not stated),-0.0678% [at 46 µM],–
Clc1cccc(-c2cc(Cl)cc(Cl)c2)c1,0.074%,–
CCCCCCCCc1ccc(S(=O)(=O)O)cc1,-0.0213%,–
O=C(Cl)c1cccc([N+](=O)[O-])c1,0.0115%,–
C=O,–,inactive
Cc1c(N)cccc1N,0.326% [at 95.7 µM],–
COc1ccc(Nc2ccc(OC)cc2)cc1,-0.299% [at 95.7 µM],–
CCCCCCCCCCCCCCCCOP(=O)([O-])OCC[N+](C)(C)C,0.0132% [at 46 µM],–
CN(CCCN1c2ccccc2CCc2ccccc21)CC(=O)c1ccc(Cl)cc1,1.19% [at 46 µM],–
O=C1CCCCCCCCCCC(=O)OCCO1,-0.0075%,–
CCOC(=O)CS,0.24% [at 95.7 µM],–
CCOC(=O)COc1ccc2c(c1)CC(NCC(O)c1cccc(Cl)c1)CC2 (configuration not stated),-0.0186%,–
CCCCC(=O)O[C@]1(C(=O)CO)[C@H](C)C[C@H]2[C@@H]3CCC4=CC(=O)C=C[C@]4(C)[C@@]3(F)[C@@H](O)C[C@@]21C,-0.0058% [at 46 µM],–
Oc1ccccc1F,0.218%,–
O=C1Nc2ccc([N+](=O)[O-])cc2C1=O,0.02%,–

# Test: qHTS assay to test for compound auto fluorescence at 590 nm (red) in HEK293 cells (AID 720679)
# Settings: red autofluorescence 540/590 nm; series mostly up to 91.3 µM; fluorescence, % of fluorescent control: at the top concentration
# Summary of the method: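 Red autofluorescence, HEK293 cells: 2,000 cells/well; attach 4-5 hr 37C; add 23 nL cpd or DMSO; incubate o/n 37C 5% CO2; read Ex540/Em590; Rose Bengal sodium reference.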
Structure (SMILES),"fluorescence, % of fluorescent control",outcome
NC1=NCC2c3ccccc3Cc3ccccc3N12 (configuration not stated),-0.0032% [at 46 µM],–
Cc1cc2c(s1)Nc1ccccc1N=C2N1CCN(C)CC1,-0.0879% [at 46 µM],–
CCC(=O)c1ccc2c(c1)N(CCCN(C)C)c1ccccc1S2,0.247% [at 46 µM],–
CC(=O)Oc1cc(C(C)C)c(OCCN(C)C)cc1C,-0.192% [at 18.6 µM],–
CC(C)=CCCC(C)CCOC=O (configuration not stated),-0.0374%,–
CC1(C)C(=O)N(Cl)C(=O)N1Br,-0.0014%,–
CCN(CC)CC1CCCCN1CC(=O)N1c2ccccc2C(=O)Nc2cccnc21 (configuration not stated),0.0659% [at 46 µM],–
CC1=C(CC(=O)O)c2cc(F)ccc2/C1=C\c1ccc(S(C)(=O)=O)cc1,0.324% [at 46 µM],–
Cc1ccc(C)c(N)c1,0.519%,–
CC1(O)CSC(C)(O)CS1 (configuration not stated),-0.511%,–
CCN(CC)CCOc1ccc(Cc2ccccc2)cc1,0.0341% [at 46 µM],–
CC(C)O,–,inactive
CC1CN(c2ccccc2)NC1=O (configuration not stated),-0.214%,–
O=c1[nH]c(=O)n([C@H]2C[C@H](O)[C@@H](CO)O2)cc1C(F)(F)F,0.0257% [at 46 µM],–
Cc1c[nH]c(=S)[nH]c1=O,0.0161%,–
O=C(CC(=O)C(F)(F)F)c1ccccc1,0.273% [at 95.7 µM],–
CCCCN1C[C@H](O)[C@@H](O)[C@H](O)[C@H]1CO,-0.327% [at 46 µM],–
CCCCCCOc1ccc(N)cc1,-0.288%,–

Structure (SMILES),"fluorescence, % of fluorescent control",outcome
CC1=NN(c2cc(Cl)c(S(=O)(=O)O)cc2Cl)C(=O)C1N=Nc1ccc(S(=O)(=O)O)cc1 (configuration not stated),0.0174%,–
CC(C)(C)C1CCCCC1=O (configuration not stated),-0.773%,–
CC1=C2[C@H](/C=C(\C)C(=O)O)CC[C@@H](C)[C@H]2CC1,0.342% [at 95.7 µM],–
CN1C(=O)CC(c2ccccc2)C1=O (configuration not stated),1.18% [at 46 µM],–
Clc1cccc(-c2cc(Cl)cc(Cl)c2)c1,0.0572%,–
CCCCCCCCc1ccc(S(=O)(=O)O)cc1,0.138%,–
O=C(Cl)c1cccc([N+](=O)[O-])c1,0.07%,–
C=O,–,inactive
Cc1c(N)cccc1N,0.0704% [at 95.7 µM],–
COc1ccc(Nc2ccc(OC)cc2)cc1,-0.65% [at 95.7 µM],–
CCCCCCCCCCCCCCCCOP(=O)([O-])OCC[N+](C)(C)C,0.76% [at 46 µM],–
CN(CCCN1c2ccccc2CCc2ccccc21)CC(=O)c1ccc(Cl)cc1,-0.0807% [at 46 µM],–
O=C1CCCCCCCCCCC(=O)OCCO1,-0.166%,–
CCOC(=O)CS,-0.008% [at 95.7 µM],–
CCOC(=O)COc1ccc2c(c1)CC(NCC(O)c1cccc(Cl)c1)CC2 (configuration not stated),-0.0037%,–
CCCCC(=O)O[C@]1(C(=O)CO)[C@H](C)C[C@H]2[C@@H]3CCC4=CC(=O)C=C[C@]4(C)[C@@]3(F)[C@@H](O)C[C@@]21C,-0.0648% [at 46 µM],–
Oc1ccccc1F,-0.237%,–
O=C1Nc2ccc([N+](=O)[O-])cc2C1=O,-0.0275%,–
